We go through 18 molecules from PubChem BioAssay.

Results filed as inconclusive are left out. Active and inactive are the calls of the source. No stated cut-off is given here; in the data, active means fluorescence slope change above about 50%; inconclusive means mostly about 31% to 49%; inactive means weaker than that.

Chain of ATP-dependent translocase ABCB1 (Homo sapiens) (P08183 whole entry, looked up): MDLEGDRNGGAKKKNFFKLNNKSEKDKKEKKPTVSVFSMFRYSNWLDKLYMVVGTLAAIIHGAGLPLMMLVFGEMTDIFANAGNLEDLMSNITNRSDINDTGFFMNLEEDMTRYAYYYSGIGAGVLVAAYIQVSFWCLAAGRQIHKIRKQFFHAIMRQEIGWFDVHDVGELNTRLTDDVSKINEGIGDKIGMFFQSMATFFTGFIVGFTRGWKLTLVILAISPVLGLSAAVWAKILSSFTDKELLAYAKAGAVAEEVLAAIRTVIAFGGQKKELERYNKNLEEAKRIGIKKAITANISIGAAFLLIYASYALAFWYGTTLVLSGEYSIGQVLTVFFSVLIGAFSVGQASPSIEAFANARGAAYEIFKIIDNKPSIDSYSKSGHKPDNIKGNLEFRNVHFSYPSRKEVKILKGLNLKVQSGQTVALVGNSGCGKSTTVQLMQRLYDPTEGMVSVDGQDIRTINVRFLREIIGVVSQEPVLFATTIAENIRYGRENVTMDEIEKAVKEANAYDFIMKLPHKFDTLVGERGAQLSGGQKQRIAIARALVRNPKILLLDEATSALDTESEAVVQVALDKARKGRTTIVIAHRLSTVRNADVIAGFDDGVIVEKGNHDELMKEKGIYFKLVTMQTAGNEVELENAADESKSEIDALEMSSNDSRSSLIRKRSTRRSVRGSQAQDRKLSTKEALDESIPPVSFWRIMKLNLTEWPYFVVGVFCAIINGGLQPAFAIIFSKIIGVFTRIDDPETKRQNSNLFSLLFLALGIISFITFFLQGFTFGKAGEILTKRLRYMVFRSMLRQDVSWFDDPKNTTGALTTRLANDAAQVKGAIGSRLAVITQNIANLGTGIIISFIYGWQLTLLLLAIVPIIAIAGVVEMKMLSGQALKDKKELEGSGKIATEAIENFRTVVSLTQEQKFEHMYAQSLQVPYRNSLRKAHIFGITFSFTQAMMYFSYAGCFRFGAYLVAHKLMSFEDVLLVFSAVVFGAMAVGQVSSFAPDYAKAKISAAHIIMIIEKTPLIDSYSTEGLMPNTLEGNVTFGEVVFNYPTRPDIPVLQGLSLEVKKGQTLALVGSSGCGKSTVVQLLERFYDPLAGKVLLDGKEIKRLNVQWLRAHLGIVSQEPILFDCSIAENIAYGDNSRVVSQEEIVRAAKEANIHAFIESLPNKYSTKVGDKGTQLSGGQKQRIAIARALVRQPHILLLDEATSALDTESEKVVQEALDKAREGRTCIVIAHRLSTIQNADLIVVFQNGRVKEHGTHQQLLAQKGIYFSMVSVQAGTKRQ

The first experiment has as its target ATP-dependent translocase ABCB1 (Homo sapiens) (UniProt P08183). The experiment can be described thus: P-glycoprotein substrate transport blockade – cell-based (AID 377). The conditions noted are these: MDR1-expressing cells, fluorescent substrate accumulation slope; stronger effect = higher value; concentration not given here.
Regarding `Cc1nnc(NS(=O)(=O)c2ccc(N)cc2)s1`, the fluorescence slope change is 9.7% (inactive).
For the molecule `CCN(CC)CCNc1ccc(CO)c2sc3ccccc3c(=O)c12`, the fluorescence slope change was -2.7% (inactive).
Same read-out and setting: under `NS(=O)(=O)c1cc2c(cc1Cl)NC(CSCc1ccccc1)=NS2(=O)=O` stands 78.4% (active); under `CO[C@@]1(NC(=O)C(C(=O)O)c2ccc(O)cc2)C(=O)N2C(C(=O)O)=C(CSc3nnnn3C)CO[C@@H]21` (stereo not given in full), 63.7% (active).

Test system in the next experiment: not listed separately
The experiment in a line: blockers of polyQ-driven CASP3 activation – cell-based (AID 1583). The conditions noted are these: polyglutamine-induced caspase-3 activation, cell assay; stronger effect = higher value;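 tested at 10 µM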.
The term inhibition denotes the relative decrease from the control value, in per cent. Regarding `C=Cc1c(C)c2cc3[nH]c(cc4nc(cc5nc(cc1[nH]2)C(C)=C5CCC(=O)O)C(CCC(=O)O)=C4C)c(C)c3C=C`, the inhibition stood at 39.5%.
Turning to `OCc1ccccc1O`, the inhibition was -8.47%.
Same read-out and setting: under `Nc1nccs1` stands 9.3%; under `CC(=O)Oc1ccc(C(c2ccc(OC(C)=O)cc2)c2ccccn2)cc1`, 10.5%.
For the molecule `CCCOc1ccc2nc(NC(=O)OC)[nH]c2c1`, the inhibition came out at 0.98%.
Take `Cc1nnc(NS(=O)(=O)c2ccc(N)cc2)s1`: the inhibition turned out to be 18.6%.
`Cc1cc(=O)n(-c2ccccc2)n1C`: the inhibition is 22%.
Consider `Nc1ccc(N=Nc2ccccc2)c(N)n1`, for which the inhibition amounted to 8.8%.
As for `CS(=O)(=O)c1ccc([C@@H](O)[C@@H](CO)NC(=O)C(Cl)Cl)cc1`, the inhibition is -7.88%.
For the molecule `COc1cc(C(=O)NCc2ccc(OCCN(C)C)cc2)cc(OC)c1OC`, the inhibition came out at 17.1%.
For `COc1ccc2cc3[n+](cc2c1OC)CCc1cc2c(cc1-3)OCO2`, the inhibition is -15.4%.
Same read-out and setting: for `Cc1cc(-c2ccccc2)nnc1NCCN1CCOCC1` the value was 7.39%; for `Cc1ccc(C(C)C)cc2c(C)ccc1-2`, 0.23%.
As for `CCN(CC)CCNc1ccc(CO)c2sc3ccccc3c(=O)c12`, the inhibition came out at 2.1%.
`NC(=O)NC(=O)Cc1ccccc1`: the inhibition came to 24.8%.
Take `Oc1c(Cl)cc(Cl)cc1Sc1cc(Cl)cc(Cl)c1O`: the inhibition was -9.02%.
